High-throughput results from PubChem.
This excerpt belongs to a sample that is enriched for hits.
PTAP-TSG101 blk = blocks PTAP binding to human TSG101, validation; Q99816; Fluorescence polarization, FITC-PTAP peptide/Tsg101, 20 min; Potency, µM (doses to about 115 µM), actives largely listed as inhibitors; 44,000 tested, under 10 active; also: potency is read from the fitted curve at half-maximal effect; 0% is about no effect
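Steps: Tsg101 binding domain (10 uM final) in HEPES pH 7.5/NaCl/Tween 20/EDTA/TCEP; add compound; add FITC-PTAP peptide (50 nM final); incubate 20 min r.t.; read polarization.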
FH mod = Identification of activators of human fumarate hydratase by quantitative high-throughput screening; FH coupled MDH/diaphorase resazurin fluorescence, 15 min; Potency, µM (doses to about 79.9 µM), for the others: top-dose activity change, negative = inhibition, actives largely listed as inhibitors; 54,000 tested, 0.22% active; also: potency is read from the fitted curve at half-maximal effect; % is scaled to controls: 0 for no effect and ±100 for the full control effect; the screen sought activators but most active calls are inhibition curves; nearly all actives have a fitted effect of over 45% in size
Target sequence (P07954 whole entry, looked up): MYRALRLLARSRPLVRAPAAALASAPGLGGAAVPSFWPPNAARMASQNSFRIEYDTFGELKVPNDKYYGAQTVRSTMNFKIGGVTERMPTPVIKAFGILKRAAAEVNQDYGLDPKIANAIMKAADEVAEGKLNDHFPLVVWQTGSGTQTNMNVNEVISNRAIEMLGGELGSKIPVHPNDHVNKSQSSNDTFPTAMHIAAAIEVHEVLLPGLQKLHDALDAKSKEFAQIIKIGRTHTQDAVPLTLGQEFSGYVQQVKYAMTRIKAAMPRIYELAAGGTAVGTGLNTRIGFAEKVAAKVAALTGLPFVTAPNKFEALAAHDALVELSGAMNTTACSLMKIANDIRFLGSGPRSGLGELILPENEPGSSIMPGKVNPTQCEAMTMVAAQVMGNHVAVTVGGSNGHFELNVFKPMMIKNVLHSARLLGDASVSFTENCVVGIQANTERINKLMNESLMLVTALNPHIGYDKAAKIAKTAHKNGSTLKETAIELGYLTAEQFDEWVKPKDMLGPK
B2AR arrestin ag = beta-arrestin recruitment by human beta2-adrenergic receptor ligands | P07550 | HTLA Tango cells, beta-arrestin recruitment, luciferase luminescence, 18 h | Potency, µM (top dose mostly 46.1 µM), hits mostly activators | 44,000 tested, under 10 active | AID 1347077;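 also: potency is read from the fitted curve at half-maximal effect; 0% = DMSO and full agonism = EC100 isoproterenol or metaproterenol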
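Luminescence read-out: arrestin recruitment to recombinant beta2-AR releases tTA, inducing luciferase. Cells exposed 18 hr at 37 degrees C to up to 46 microM compound; %Activity from corrected signal, concentration-response curves classified by r2, magnitude and efficacy.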
GALK inhibitor = inhibits human galactokinase | Potency, µM (titrated, usually from 57.5 µM), without a hit: top-dose activity, negative = inhibition, hits mostly inhibitors | 44,000 tested, under 10 active | recombinant GALK, Kinase-Glo ATP luminescence, 1 h | P51570 | AID 1347072;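 also: plate controls were full GALK reaction for no effect and reaction lacking GALK for full effect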
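Reactions with and without enzyme served as controls. GALK at 5 nM phosphorylates 100 uM galactose using 35 uM ATP (HEPES pH 8.0, Mg2+) for 1 h at RT, with luminescence read 10 min after adding Kinase-Glo Plus.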
NTMT1 inh = inhibitors of human N-terminal methyltransferase NTMT1. NTMT1 MTase-Glo SAH luminescence, purified enzyme. Q9BV86. AID 1645870. Potency, µM (top dose mostly 114 µM), inactives show at the top dose activity change, negative = inhibition, hits mostly inhibitors. 59,000 tested, 2.5% active;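 also: potency is read from the fitted curve at half-maximal effect; plate controls were DMSO vehicle for no effect and no enzyme for full effect; nearly all actives have a fitted effect of over 65% in size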
GALC G270D up = enhancers of human galactocerebrosidase G270D mutant activity in cells. P54803. 145M-Twi-hGALC-G270D cells (Twitcher mouse brain line with human GALC G270D), HMU-beta-Gal fluorescence, 48 h. Potency, µM (doses to about 57.5 µM), usual class: activators. 45,000 tested, 0.1% active. AID 1159614; also: potency is read from the fitted curve at half-maximal effect; 0% is about no effect; nearly all actives have a fitted effect of over 65% in size
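Mutant human GALC (G270D), stably expressed in a Twitcher mouse brain cell line lacking endogenous GALC, is measured in live-treated cells via 6-hexadecanoylamino-4-methylumbelliferyl-β-galactoside hydrolysis (0.1 mM final, pH 5.2) with fluorescent detection.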
DYRK1A KinaseGlo = human DYRK1A kinase inhibition by ATP depletion readout. shares compounds with NTMT1 inh. recombinant DYRK1A, Kinase-Glo ATP depletion luminescence. Potency, µM (series often up to 76.9 µM), for inactives: at the top dose activity change, negative = inhibition, most hits filed as inhibitors. 100 tested, 80% active
CLK4 KinaseGlo = inhibits human CLK4 kinase in Kinase-Glo confirmation; shares compounds with NTMT1 inh; recombinant Clk4, Kinase-Glo ATP luminescence, 4.5 h; Potency, µM (top dose mostly 76.9 µM), for the others: top-dose activity, negative = inhibition, hits mostly inhibitors; 90 tested, 90% active; AID 493204
Sfp PPTase inh = inhibits purified B. subtilis Sfp PPTase | shares compounds with NTMT1 inh | purified Sfp PPTase enzyme activity, qHTS | Potency, µM (doses to about 114 µM), for the others: at the highest dose activity change, negative = inhibition, actives largely listed as inhibitors | 230 tested, 78% active | AID 540350
HM489 growth = reduces growth of B. subtilis HM489 strain; shares compounds with NTMT1 inh; B. subtilis HM489 (acpS-) growth, BacTiter-Glo, 5 h; Potency, µM (top dose mostly 114 µM), without a hit: at the highest dose activity change, negative = inhibition, hits mostly inhibitors; 220 tested, 50% active; AID 540353
Sfp PPTase gel = inhibits B. subtilis Sfp PPTase in gel assay; shares compounds with NTMT1 inh; purified Sfp PPTase, gel-based product detection; Potency, µM (top dose mostly 250 µM), for the others: top-dose activity change, negative = inhibition, most hits filed as inhibitors; 220 tested, 54% active
Sfp SAR2 = inhibitors of Bacillus subtilis Sfp PPTase, SAR round 2; shares compounds with NTMT1 inh; purified Sfp enzyme, PPTase activity, qHTS; AID 602370; Potency, µM (top dose mostly 57.1 µM), for inactives: at the top dose activity change, negative = inhibition, hits mostly inhibitors; 230 tested, 87% active
USP2 K63 confirm = USP2a inhibition confirmed on K63 diubiquitin; 30 tested, 80% active; AID 652172; shares compounds with NTMT1 inh; USP2 cleavage of DiUb K63-3IQF, fluorescence kinetic; Potency, µM (highest dose often 57.5 µM), for inactives: top-dose activity change, negative = inhibition, hits mostly inhibitors
Casp6 counter = caspase-6 inhibition, USP2a inhibitor counterscreen. shares compounds with NTMT1 inh. Caspase 6 enzyme, Caspase-Glo 6 luminescence. activity change, negative = inhibition, % at 46.1 µM. 30 tested, under 10 active. AID 652277
HSD17B4 counter = inhibits human HSD17B4, off-target for HPGD inhibitors. 230 tested, 10% active. AID 743187. shares compounds with NTMT1 inh. Potency, µM (series often up to 57.1 µM), for inactives: top-dose activity change, negative = inhibition, usual class: inhibitors. purified HSD17B4, estradiol/NAD+, NADH fluorescence
ALDH1A1 inh = ALDH1A1 (human) inhibition, HPGD counter-screen; shares compounds with NTMT1 inh; recombinant ALDH1A1, NADH fluorescence, propionaldehyde/NAD+; Potency, µM (highest dose often 57.1 µM), for the others: at the top dose activity change, negative = inhibition, actives largely listed as inhibitors; 230 tested, 93% active; AID 743195
NNMT inh = human NNMT inhibition, NTMT1 counter-screen; shares compounds with NTMT1 inh; NNMT MTase-Glo luminescence, SAH detection; Potency, µM (top dose mostly 57.1 µM), for the others: at the top dose activity, negative = inhibition, most hits filed as inhibitors; 120 tested, 10% active
Target sequence (P40261 whole entry, looked up): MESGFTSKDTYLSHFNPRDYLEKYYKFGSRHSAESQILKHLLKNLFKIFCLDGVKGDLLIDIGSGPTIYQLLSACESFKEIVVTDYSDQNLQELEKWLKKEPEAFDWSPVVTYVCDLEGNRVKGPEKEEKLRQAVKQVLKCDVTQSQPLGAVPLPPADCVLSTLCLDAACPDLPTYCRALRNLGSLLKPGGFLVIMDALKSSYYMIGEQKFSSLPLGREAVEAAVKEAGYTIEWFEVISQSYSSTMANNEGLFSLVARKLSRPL
Starred values were filed as active, the others as inactive; i = inactive; u = inconclusive; x = no result given; [ ] = another dose, or the depositor's remark. Calls follow the shape of the dose curve; as a rule, active = well fitted curve in the direction sought with a large enough effect; inconclusive = small, poorly fitted or top-dose-only effect, or another doubt; inactive = no such curve, though single readings can be large; an effect the other way counts as inactive or inconclusive.

SMILES | PTAP-TSG101 blk | FH mod | B2AR arrestin ag | GALK inhibitor | NTMT1 inh | GALC G270D up | others
CC(C)C(C)C(O)C1CC23CC(=O)C4(O)C(=C2CCC3C1C)C=CC1(O)CC(O)CCC14C (stereo unspecified) | x | 6%[53.3 µM] | x | x | 15%[29.8 µM] | x
Cc1c(NC(=O)c2cc(C(N)=O)nc3cc(F)ccc23)c(C(F)(F)F)nn1Cc1ccc(C(C)(C)C)cc1 | x | x | x | x | 0% | x
O=C(OCC12OC1C=CC(OC(=O)c1ccccc1)C2O)c1ccccc1 (stereo unspecified) | x | 3%[53.3 µM] | x | x | 11%[29.8 µM] | x
Cc1cc(C)nc(NC(=S)N2CCN(c3ccsc3)CC2)c1 | x | x | x | x | x | x | Sfp PPTase inh=5.9µM*;HM489 growth=u;Sfp PPTase gel=-77%;Sfp SAR2=8.1µM*;HSD17B4 counter=u;ALDH1A1 inh=22µM*
COc1ccc(-c2cc(C(C)=O)c(C)n2CCC(=O)Nc2cc(C)ccc2OC)cc1 | i | -10% | i | 1% | -4% | i
CN(C)c1ccc2nc(NC(=S)N3CCN(c4cccc(C(F)(F)F)c4)CC3)sc2c1 | x | x | x | x | 13%[57.5 µM] | x | Sfp PPTase inh=u;HM489 growth=u;Sfp PPTase gel=20µM*;Sfp SAR2=10µM*;HSD17B4 counter=u;ALDH1A1 inh=9.6µM*
CC(O)/C=C/C1(O)C(C)C(O[C@@H]2O[C@H](CO)[C@@H](O)[C@H](O)[C@H]2O)C(O)CC1(C)C (stereo partly specified) | x | -10%[53.3 µM] | x | x | 10%[29.8 µM] | x
c1c[nH]c(CNc2ncnc3ccc(-c4ccoc4)cc23)n1 | x | x | x | x | 2% | x | DYRK1A KinaseGlo=9.2µM*
Cc1ccc(S(=O)(=O)Nc2ccc(Cl)cc2C(=O)Nc2nc(-c3ccccc3)cs2)cc1 | x | x | x | x | u | x | USP2 K63 confirm=1.2µM*;Casp6 counter=0
CCCCCCCCCCCCCC[N+](C)(C)Cc1ccccc1 | x | -11%[53.3 µM] | x | x | 50µM* | i
Cc1csc(CNc2ncnc3ccc(-c4ccc(C(C)O)o4)cc23)n1 (stereo unspecified) | x | x | x | x | u | x | CLK4 KinaseGlo=1µM*
Cc1ccc(-c2cc(C(=O)Nc3ccc(S(N)(=O)=O)cc3)c3cccc(C)c3n2)cc1C | x | x | x | x | x | x | USP2 K63 confirm=11µM*;Casp6 counter=u
Cc1ccc(S(=O)(=O)c2nnn3c2nc(N2CCCC2)c2sccc23)cc1 | i | 15% | i | 4% | u | i
Cc1nc(CNc2ncnc3ccc(-c4ccoc4)cc23)cs1 | x | x | x | x | u | x | DYRK1A KinaseGlo=3.7µM*
CC[C@@H](C)Nc1cc(C(=O)NC2CC3CC[C@@H](C2)N3c2ccc(C(=O)C3CC3)cn2)c(C)cc1C(N)=O (stereo partly specified) | x | -11% | x | x | 4%[57.5 µM] | x | NNMT inh=-21%
Cc1cc(C)nc(NC(=S)N2CCN(c3cc(F)cc(F)c3)CC2)c1 | x | x | x | x | x | x | Sfp PPTase inh=6.6µM*;HM489 growth=37µM*;Sfp PPTase gel=10µM*;Sfp SAR2=1.3µM*
Cc1ccc(OCCn2c(CCNC(=O)/C=C/c3ccccc3Br)nc3ccccc32)cc1 | x | x | x | x | -8% | x
COc1cc2c(cc1OC)CN(C(=O)[C@@H](NCc1ccncc1)C(C)(C)C)CC2 | x | 2% | x | x | -10%[57.5 µM] | x
c1coc(-c2ccc3ncnc(NCc4cccs4)c3c2)c1 | x | x | x | x | -14% | x | DYRK1A KinaseGlo=6.5µM*
Cc1[nH]c(C=C2C(=O)Nc3ccc(S(=O)(=O)N(C)c4cccc(Cl)c4)cc32)c(C)c1C(=O)N1CCN(C)CC1 | x | -4%[53.3 µM] | x | x | 4%[57.5 µM] | x
Cc1ccnc(NC(=S)N2CCC(Nc3cccc(C(F)(F)F)c3)CC2)c1 | x | x | x | x | -17% | x | Sfp PPTase inh=1.9µM*;HM489 growth=12µM*;Sfp PPTase gel=0.4µM*;Sfp SAR2=1µM*;HSD17B4 counter=2%;ALDH1A1 inh=4.8µM*
O=C1Nc2ccccc2/C1=C\c1ccc([N+](=O)[O-])cc1 | x | x | x | x | -17% | x
